# Assay results published in ChEMBL document CHEMBL2218924, “A broad activity screen in support of a chemogenomic map for kinase signalling research and drug discovery” (Biochem J, 2013).
# Columns and labels:
# [1] = target: Serine/threonine-protein kinase PAK 5 (Homo sapiens) (UniProt Q9P286); conditions: at 1 µM
# [2] = target: Serine/threonine-protein kinase PAK 5 (Homo sapiens) (UniProt Q9P286); conditions: at 10 µM
# [3] = target: Serine/threonine-protein kinase PAK 6 (Homo sapiens) (UniProt Q9NQU5); conditions: at 1 µM
# Serine/threonine-protein kinase PAK 6 (Homo sapiens), sequence (Q9NQU5 whole entry, looked up, the tested form may be a part): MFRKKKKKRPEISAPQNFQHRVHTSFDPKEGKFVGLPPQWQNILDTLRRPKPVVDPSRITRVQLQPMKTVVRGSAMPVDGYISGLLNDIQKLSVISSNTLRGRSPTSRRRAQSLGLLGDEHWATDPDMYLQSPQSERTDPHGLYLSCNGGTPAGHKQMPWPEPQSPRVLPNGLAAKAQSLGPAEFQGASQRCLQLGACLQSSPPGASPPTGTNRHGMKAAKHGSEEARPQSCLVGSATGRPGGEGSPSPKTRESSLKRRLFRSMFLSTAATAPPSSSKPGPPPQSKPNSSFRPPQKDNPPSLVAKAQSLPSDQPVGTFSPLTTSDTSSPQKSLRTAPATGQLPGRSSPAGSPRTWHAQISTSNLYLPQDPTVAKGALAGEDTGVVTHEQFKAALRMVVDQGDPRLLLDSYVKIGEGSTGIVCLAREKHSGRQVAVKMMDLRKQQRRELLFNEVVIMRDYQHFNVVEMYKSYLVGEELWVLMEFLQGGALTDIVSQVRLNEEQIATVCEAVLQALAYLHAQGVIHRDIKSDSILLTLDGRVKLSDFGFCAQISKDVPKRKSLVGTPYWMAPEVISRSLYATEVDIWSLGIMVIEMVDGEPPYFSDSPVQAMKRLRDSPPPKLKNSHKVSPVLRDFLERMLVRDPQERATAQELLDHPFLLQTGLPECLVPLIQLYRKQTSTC
# [4] = target: Serine/threonine-protein kinase PAK 6 (Homo sapiens) (UniProt Q9NQU5); conditions: at 10 µM
# [5] = target: PAS domain-containing serine/threonine-protein kinase (Homo sapiens) (UniProt Q96RG2); conditions: at 1 µM
# PAS domain-containing serine/threonine-protein kinase (Homo sapiens), sequence (Q96RG2 whole entry, the tested form may be a part): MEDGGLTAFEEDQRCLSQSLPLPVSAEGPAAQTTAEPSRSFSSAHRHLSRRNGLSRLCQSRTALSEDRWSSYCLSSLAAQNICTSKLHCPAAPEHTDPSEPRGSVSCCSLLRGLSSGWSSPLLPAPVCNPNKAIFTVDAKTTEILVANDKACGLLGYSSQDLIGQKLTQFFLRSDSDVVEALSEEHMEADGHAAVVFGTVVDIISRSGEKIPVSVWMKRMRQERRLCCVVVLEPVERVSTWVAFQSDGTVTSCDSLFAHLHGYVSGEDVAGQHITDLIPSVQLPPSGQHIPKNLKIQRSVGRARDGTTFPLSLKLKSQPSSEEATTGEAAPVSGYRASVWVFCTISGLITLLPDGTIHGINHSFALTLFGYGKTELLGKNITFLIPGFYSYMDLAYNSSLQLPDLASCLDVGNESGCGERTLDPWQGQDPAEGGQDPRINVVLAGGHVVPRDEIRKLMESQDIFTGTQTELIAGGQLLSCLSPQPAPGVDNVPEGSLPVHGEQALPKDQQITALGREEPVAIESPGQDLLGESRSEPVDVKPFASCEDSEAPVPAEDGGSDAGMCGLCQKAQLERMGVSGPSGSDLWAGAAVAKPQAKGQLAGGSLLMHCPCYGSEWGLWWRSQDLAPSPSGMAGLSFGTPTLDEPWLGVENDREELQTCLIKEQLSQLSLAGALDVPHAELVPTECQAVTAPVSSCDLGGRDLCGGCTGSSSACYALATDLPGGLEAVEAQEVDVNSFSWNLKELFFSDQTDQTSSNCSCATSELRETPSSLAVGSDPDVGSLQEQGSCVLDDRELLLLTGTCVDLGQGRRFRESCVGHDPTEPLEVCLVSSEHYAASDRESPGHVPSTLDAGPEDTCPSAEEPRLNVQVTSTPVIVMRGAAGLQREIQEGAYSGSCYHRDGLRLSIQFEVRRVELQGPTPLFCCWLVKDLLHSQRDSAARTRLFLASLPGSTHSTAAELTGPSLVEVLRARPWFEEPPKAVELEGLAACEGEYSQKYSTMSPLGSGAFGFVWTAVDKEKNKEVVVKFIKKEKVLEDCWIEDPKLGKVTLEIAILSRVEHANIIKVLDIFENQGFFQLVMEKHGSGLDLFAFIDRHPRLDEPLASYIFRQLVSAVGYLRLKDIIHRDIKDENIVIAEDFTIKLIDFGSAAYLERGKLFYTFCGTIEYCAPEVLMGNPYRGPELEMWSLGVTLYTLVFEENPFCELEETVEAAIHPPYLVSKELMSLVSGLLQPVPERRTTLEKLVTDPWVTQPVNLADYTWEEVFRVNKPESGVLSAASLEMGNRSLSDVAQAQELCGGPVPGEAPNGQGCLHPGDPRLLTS
# [6] = target: PAS domain-containing serine/threonine-protein kinase (Homo sapiens) (UniProt Q96RG2); conditions: at 10 µM
# [7] = target: Activated CDC42 kinase 1 (Homo sapiens) (UniProt Q07912); conditions: at 1 µM
# Activated CDC42 kinase 1 (Homo sapiens), sequence (Q07912 whole entry, looked up): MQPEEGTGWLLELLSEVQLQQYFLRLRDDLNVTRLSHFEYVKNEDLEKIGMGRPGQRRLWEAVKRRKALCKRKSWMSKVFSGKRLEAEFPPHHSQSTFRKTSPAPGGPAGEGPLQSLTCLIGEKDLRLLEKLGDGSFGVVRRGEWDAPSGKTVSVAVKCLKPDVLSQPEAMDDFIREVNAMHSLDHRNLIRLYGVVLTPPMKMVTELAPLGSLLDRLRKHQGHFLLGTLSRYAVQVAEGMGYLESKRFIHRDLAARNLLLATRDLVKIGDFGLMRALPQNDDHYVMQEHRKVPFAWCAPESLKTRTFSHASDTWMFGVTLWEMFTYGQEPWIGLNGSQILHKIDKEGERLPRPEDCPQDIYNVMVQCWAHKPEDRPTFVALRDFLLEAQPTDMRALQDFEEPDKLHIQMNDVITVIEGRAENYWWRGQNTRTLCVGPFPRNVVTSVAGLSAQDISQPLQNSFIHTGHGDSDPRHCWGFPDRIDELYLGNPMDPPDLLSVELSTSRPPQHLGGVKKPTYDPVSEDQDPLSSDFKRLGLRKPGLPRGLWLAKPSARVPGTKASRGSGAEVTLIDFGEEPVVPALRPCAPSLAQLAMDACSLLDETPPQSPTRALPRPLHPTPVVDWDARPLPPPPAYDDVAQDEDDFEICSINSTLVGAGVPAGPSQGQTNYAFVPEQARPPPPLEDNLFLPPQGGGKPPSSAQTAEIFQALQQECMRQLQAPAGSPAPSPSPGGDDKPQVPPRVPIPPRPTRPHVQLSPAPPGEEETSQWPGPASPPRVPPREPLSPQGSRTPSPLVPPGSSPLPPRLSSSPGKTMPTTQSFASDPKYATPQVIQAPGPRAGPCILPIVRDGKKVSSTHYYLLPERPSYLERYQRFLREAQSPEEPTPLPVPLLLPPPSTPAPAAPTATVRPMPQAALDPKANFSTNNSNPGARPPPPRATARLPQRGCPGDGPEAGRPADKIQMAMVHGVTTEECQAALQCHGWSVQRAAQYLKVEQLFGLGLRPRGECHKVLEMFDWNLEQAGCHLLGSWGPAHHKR
# [8] = target: Activated CDC42 kinase 1 (Homo sapiens) (UniProt Q07912); conditions: at 10 µM
# [9] = target: ALK tyrosine kinase receptor (Homo sapiens) (UniProt Q9UM73); conditions: at 1 µM
# [10] = target: ALK tyrosine kinase receptor (Homo sapiens) (UniProt Q9UM73); conditions: at 10 µM
# Serine/threonine-protein kinase PAK 5 (Homo sapiens), sequence (Q9P286 whole entry, looked up): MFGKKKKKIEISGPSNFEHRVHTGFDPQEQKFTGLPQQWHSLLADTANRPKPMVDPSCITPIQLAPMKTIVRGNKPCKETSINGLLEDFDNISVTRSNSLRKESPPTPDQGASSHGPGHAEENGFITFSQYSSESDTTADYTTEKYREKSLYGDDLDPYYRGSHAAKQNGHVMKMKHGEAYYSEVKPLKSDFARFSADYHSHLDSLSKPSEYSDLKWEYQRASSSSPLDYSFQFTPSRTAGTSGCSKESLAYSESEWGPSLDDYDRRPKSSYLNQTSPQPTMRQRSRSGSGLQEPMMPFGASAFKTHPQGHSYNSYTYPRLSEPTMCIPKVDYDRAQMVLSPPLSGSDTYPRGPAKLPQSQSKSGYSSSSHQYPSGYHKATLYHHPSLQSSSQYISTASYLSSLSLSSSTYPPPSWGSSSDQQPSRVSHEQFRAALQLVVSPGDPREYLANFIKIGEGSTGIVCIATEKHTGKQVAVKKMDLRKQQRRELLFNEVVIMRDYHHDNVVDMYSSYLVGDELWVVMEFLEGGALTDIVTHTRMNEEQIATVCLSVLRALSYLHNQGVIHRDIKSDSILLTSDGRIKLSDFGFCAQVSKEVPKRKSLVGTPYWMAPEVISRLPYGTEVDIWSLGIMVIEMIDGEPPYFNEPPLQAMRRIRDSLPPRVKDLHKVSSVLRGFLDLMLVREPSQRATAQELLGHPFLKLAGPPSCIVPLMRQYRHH
smiles,measurement,setting,value
CCn1cnc2c(Nc3cccc(Cl)c3)nc(N[C@@H]3CCCC[C@@H]3N)nc21,residual activity,[1],38%
same,residual activity,[2],11%
same,residual activity,[3],38%
same,residual activity,[4],10%
same,residual activity,[5],113%
same,residual activity,[6],69%
same,residual activity,[7],34%
same,residual activity,[8],4%
same,residual activity,[9],82%
same,residual activity,[10],34%
O=C(O)/C=C/c1cc(Br)c(Br)c(Br)c1Br,residual activity,[5],63%
N#C/C(=C\c1ccc(O)c(O)c1)C(=O)NCc1ccccc1,residual activity,[5],100%
COc1ccc(S(=O)(=O)N(CCO)c2ccccc2CN(C)C/C=C/c2ccc(Cl)cc2)cc1,residual activity,[5],116%
C[S+]([O-])c1ccc(-c2nc(-c3ccc(F)cc3)c(-c3ccncc3)[nH]2)cc1 (stereo not drawn),residual activity,[1],105%
same,residual activity,[2],104%
same,residual activity,[3],110%
same,residual activity,[4],100%
same,residual activity,[5],113%
same,residual activity,[6],113%
same,residual activity,[7],93%
same,residual activity,[8],39%
same,residual activity,[9],122%
same,residual activity,[10],93%
COc1cc(OC)c(/C=C2\C(=O)Nc3ccccc32)c(OC)c1,residual activity,[1],96%
same,residual activity,[2],93%
same,residual activity,[4],93%
same,residual activity,[5],92%
same,residual activity,[7],71%
same,residual activity,[8],56%
same,residual activity,[9],89%
same,residual activity,[10],75%
CC(C)[C@H](CO)Nc1nc(Nc2cccc(Cl)c2)c2ncn(C(C)C)c2n1,residual activity,[1],50%
same,residual activity,[2],11%
same,residual activity,[3],57%
same,residual activity,[4],13%
same,residual activity,[5],135%
same,residual activity,[6],116%
same,residual activity,[7],45%
same,residual activity,[8],14%
same,residual activity,[9],71%
same,residual activity,[10],26%
N/C(=N\[N+](=O)[O-])N/N=C\c1ccc(-c2cccc([N+](=O)[O-])c2)o1,residual activity,[3],82%
same,residual activity,[4],70%
same,residual activity,[7],85%
same,residual activity,[8],71%
same,residual activity,[9],85%
same,residual activity,[10],69%
Nc1ncnc2c1c(-c1ccc(Oc3ccccc3)cc1)cn2C1CCCC1,residual activity,[5],108%
CC(C)(C)c1cc(C=C(C#N)C#N)cc(Br)c1O,residual activity,[3],111%
same,residual activity,[4],96%
same,residual activity,[5],80%
same,residual activity,[6],44%
same,residual activity,[7],106%
same,residual activity,[8],73%
O=C(Nc1cccc(Nc2cc(Nc3cccc(C(F)(F)F)c3)ncn2)c1)C1CC1,residual activity,[5],92%
CCCC(=O)Oc1ccc2[nH]c(C(=O)c3cc4ccccc4[nH]3)cc2c1,residual activity,[5],122%
c1ccc(-c2n[nH]c3c2oc2ccccc23)cc1,residual activity,[5],130%
O=C1Nc2ccccc2/C1=C\c1c(Cl)[nH]c2ccccc12,residual activity,[5],99%
CC(C)c1nn(-c2c(Cl)cccc2Cl)c2nc(Cc3ccc(OCCO)cc3)[nH]c(=O)c12,residual activity,[5],142%
COc1ccc2c(c[n+](C)c3c4cc5c(cc4ccc23)OCO5)c1OC,residual activity,[2],87%
same,residual activity,[3],99%
same,residual activity,[4],61%
same,residual activity,[5],70%
same,residual activity,[6],61%
same,residual activity,[7],84%
same,residual activity,[8],68%
same,residual activity,[10],65%
COc1ccc(C(=O)Nc2sc3c(c2C(N)=O)CCCC3)cc1OC,residual activity,[5],95%
O=C1Nc2ccccc2/C1=C1/Nc2ccccc2/C1=N\OCCC(O)CO (stereo not drawn),residual activity,[5],140%
O=C1c2ccccc2-c2nc3nnnn3nc21,residual activity,[1],80%
same,residual activity,[2],74%
same,residual activity,[3],112%
same,residual activity,[4],112%
same,residual activity,[7],109%
same,residual activity,[8],80%
O=c1[nH]c2ccccc2n1C1CCN(Cc2ccc(-c3nc4cc5[nH]cnc5cc4nc3-c3ccccc3)cc2)CC1,residual activity,[1],84%
same,residual activity,[2],67%
same,residual activity,[3],121%
same,residual activity,[4],68%
same,residual activity,[5],86%
same,residual activity,[6],42%
same,residual activity,[7],98%
same,residual activity,[8],77%
same,residual activity,[9],90%
same,residual activity,[10],63%
O=c1c(-c2ccc(F)cc2)c(-c2ccncc2)[nH]n1-c1ccc(Cl)cc1,residual activity,[5],135%
N#CC(C#N)=C(N)/C(C#N)=C/c1ccc(O)cc1,residual activity,[5],99%
COc1cc2ncnc(Nc3ccc(OCc4ccccc4)cc3)c2cc1OC,residual activity,[1],83%
same,residual activity,[2],79%
same,residual activity,[3],100%
same,residual activity,[4],103%
same,residual activity,[5],107%
same,residual activity,[6],71%
same,residual activity,[7],22%
same,residual activity,[8],10%
same,residual activity,[9],86%
same,residual activity,[10],76%
COc1ccc(CNc2nc(N(CCO)CCO)nc3c2ncn3C(C)C)cc1,residual activity,[5],117%
O=[N+]([O-])/C=C/c1ccc2c(c1)OCO2,residual activity,[1],103%
same,residual activity,[2],92%
same,residual activity,[4],102%
same,residual activity,[5],107%
same,residual activity,[6],87%
same,residual activity,[7],83%
same,residual activity,[8],69%
same,residual activity,[9],84%
same,residual activity,[10],101%
CCc1nc(-c2ccc(OC)cc2)[nH]c1-c1ccncc1,residual activity,[1],111%
same,residual activity,[2],105%
same,residual activity,[5],128%
same,residual activity,[8],69%
COC(=O)[C@@]1(O)C[C@H]2O[C@]1(C)n1c3ccccc3c3c4c(c5c6ccccc6n2c5c31)C(=O)NC4,residual activity,[1],6%
same,residual activity,[2],1%
same,residual activity,[3],0%
same,residual activity,[4],-1%
same,residual activity,[5],14%
same,residual activity,[6],4%
same,residual activity,[7],0%
same,residual activity,[8],0%
same,residual activity,[9],10%
same,residual activity,[10],1%
Oc1ccc(-c2nc(-c3ccc(F)cc3)c(-c3ccncc3)[nH]2)cc1,residual activity,[5],92%
O=c1cc(N2CCOCC2)oc2c(-c3ccccc3)cccc12,residual activity,[5],125%
CN(C)c1ccc(/C=C2\C(=O)Nc3ccccc32)cc1,residual activity,[5],86%
COc1cc2ncnc(Nc3ccc(NC(=O)c4ccccc4)cc3)c2cc1OC,residual activity,[5],133%
c1cc(-c2cnn3cc(-c4ccc(OCCN5CCCCC5)cc4)cnc23)ccn1,residual activity,[1],87%
same,residual activity,[2],69%
same,residual activity,[5],106%
same,residual activity,[6],57%
same,residual activity,[7],63%
same,residual activity,[8],18%
same,residual activity,[9],76%
same,residual activity,[10],61%
